Test results published in PubChem BioAssay AID1626 (SRMLSC, 2009).
About 2,000 (0.91%) of roughly 220,000 compounds were called active. Roughly 2% stayed inconclusive and do not appear here. Rule as the data show it: inconclusive = inhibition above about 80% without an active follow-up result; inactive = below that; test concentration not stated here. Only a sample is shown. Measured potencies and affinities stand elsewhere.

Experiment: M. tuberculosis H37Rv growth inhibitors, H37Rv strain (AID 1626);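 also: bacteria incubated seven days before Alamar blue readout; 0% = bacteria only wells and 100% = bacteria with antibiotic wells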
Details: active compounds read high, concentration not given here

Structure (SMILES)	inhibition
CC(C)C1(C)N=C(c2ncccc2C(=O)O)NC1=O (centres undefined)	-2.93% (inactive)
Cc1nn(CC(=O)N2c3ccccc3NC(=O)C2(C)C)c(C)c1[N+](=O)[O-]	0.71% (inactive)
Cc1c(NC(=O)C(C)OC(=O)Cc2ccccc2)c(=O)n(-c2ccccc2)n1C (centres undefined)	-13.3% (inactive)
O=C(O)Cn1nnc2ccccc21	-9.61% (inactive)
CC(=O)Nc1ccccc1NC(=O)c1ccc(C)c(C)c1	-3.12% (inactive)
Nc1c(C(=O)N/N=C/c2ccc([N+](=O)[O-])cc2)sc2nnc(-c3ccccc3)c(-c3ccccc3)c12	-2.7% (inactive)
O=C(NCC(O)CO)c1ccc2[nH]c3ccccc3c2c1 (centres undefined)	1.5% (inactive)
Cn1c(N2CCCC2)nc2c1c(=O)n(Cc1cccc(F)c1)c(=O)n2C	2.57% (inactive)
Cc1nc(N2CCOCC2)c2cc(-c3ccccc3)sc2n1	5.12% (inactive)
Cc1ccc(SCc2cc(=O)[nH]c(N3CCN(Cc4ccc5c(c4)OCO5)CC3)n2)cc1	4.26% (inactive)
O=c1cc(-c2ccccc2)nc(N2CCN(Cc3ccccc3)CC2)[nH]1	16.3% (inactive)
Cc1nc(N2CCN(C)CC2)c2cc(-c3ccccc3)sc2n1	-3.54% (inactive)
COC(=O)c1cccc(NCN2C(=O)c3ccccc3C2=O)c1	1.78% (inactive)
COc1ccc(CN2CCn3nc(C(=O)NC4CC4)cc3C2=O)cc1	0.45% (inactive)
CCc1nn(CC(=O)NCCN2CCN(C)CC2)c(=O)c2cc3occc3n12	2.11% (inactive)
O=C(Nc1ccccc1F)C1CCCN(S(=O)(=O)c2ccccc2)C1 (centres undefined)	1.63% (inactive)
CC(=Nc1ccc2c(c1)nc(CO)n2C)C1=C(O)CC(C)(C)CC1=O	-0.93% (inactive)
CC(=O)Nc1cccc(Oc2ncnc3scc(-c4ccc(C)cc4)c23)c1	17.3% (inactive)
CC(=O)Nc1cccc(Oc2ncnc3scc(-c4ccccc4)c23)c1	1.97% (inactive)
CCc1cc2c(C)cc(=O)oc2cc1Oc1ncccc1[N+](=O)[O-]	1.8% (inactive)
Cc1cc(=O)oc2cc(Oc3ncccn3)ccc12	-2.26% (inactive)
Cc1cc(=O)oc2cc(Oc3ccc([N+](=O)[O-])cc3[N+](=O)[O-])ccc12	51% (inactive)

Structure (SMILES)	inhibition
Cc1cc(=O)oc2cc(Oc3ccc(C(N)=O)cc3[N+](=O)[O-])ccc12	-11.6% (inactive)
O=C(COC(=O)CCSc1ccc(Cl)cc1)NCc1ccc(Cl)cc1	1.66% (inactive)
COc1ccc(CCC(=O)N/N=C\c2cccs2)cc1	36.8% (inactive)
Cc1ccc(-c2csc3nc(C(C)C)oc(=O)c23)c(C)c1	14.9% (inactive)
COc1cc(C2SC(C)C(=O)N2CCc2ccccc2)cc(OC)c1OC (centres undefined)	6.28% (inactive)
O=C(N/C=C/c1ccccc1)Nc1ccc(Cl)cc1	7.4% (inactive)
Cc1nc2ccc(NC(=O)COc3ccccc3C)cc2s1	52.7% (inactive)
Cc1cccc(OCC(=O)Nc2ccc3nc(C)sc3c2)c1	89.5% (inactive)
Cc1nc2ccc(NC(=O)Cc3cccc(F)c3)cc2s1	0.69% (inactive)
COc1ccc(OCC(=O)Nc2nc3ccc(NC(C)=O)cc3s2)cc1	-3.22% (inactive)
COc1ccc(CC(=O)Nc2ccc3nc(C)sc3c2)cc1OC	2.65% (inactive)
COc1cc(CC(=O)Nc2ccc3nc(C)sc3c2)cc(OC)c1OC	-7.08% (inactive)
Cc1nc2ccc(NC(=O)COc3ccccc3)cc2s1	83.5% (inactive)
CC(=O)c1ccc(OCC(=O)Nc2ccc3nc(C)sc3c2)cc1	56.8% (inactive)
CCC(C)(C)NC(=O)C(c1cccc(OC)c1)N(C(=O)c1ccn[nH]1)c1cccc(OC)c1 (centres undefined)	-8.88% (inactive)
COCCNC(=O)c1cn(C)c2ccc(S(=O)(=O)N(C)C3CCCCC3)cc2c1=O	-12% (inactive)
COc1ccc(S(=O)(=O)N(CC(=O)N2CCN(C)CC2)c2ccccc2)cc1OC	-11.1% (inactive)
CCC(CC)C1C(C#N)=C(N)Oc2cc(C)oc(=O)c21 (centres undefined)	-11.1% (inactive)
Cc1cc2nnc(SCC(=O)NCC3CCCO3)n2c2ccccc12 (centres undefined)	-6.93% (inactive)
Cc1ccc(-c2csc(/C(C#N)=C/Nc3ccccc3SC(F)(F)F)n2)c(C)c1	-7.14% (inactive)
COc1cc(C2c3c(oc4ccccc4c3=O)C(=O)N2Cc2cccnc2)cc(OC)c1OC (centres undefined)	1.59% (inactive)
CCN(C(=O)CN1c2ccccc2CC1C)c1c(N)n(Cc2ccccc2)c(=O)[nH]c1=O (centres undefined)	3.3% (inactive)

Structure (SMILES)	inhibition
CSc1nc2ccc(NC(=O)C3CC(=O)N(Cc4ccco4)C3)cc2s1 (centres undefined)	7.1% (inactive)
CC(=O)c1cccc(NC(=O)C2CC(=O)N(Cc3ccccc3)C2)c1 (centres undefined)	-1.4% (inactive)
O=C(NNS(=O)(=O)c1ccccc1C(F)(F)F)c1cccc(S(=O)(=O)Nc2ccccc2Cl)c1	5.57% (inactive)
CC(C)CNS(=O)(=O)c1ccc(CCC(=O)N2CCN(c3ccccc3)CC2)cc1	0.62% (inactive)
Nc1c(C(=O)NCC2CCCO2)sc2nc3c(c(-c4ccco4)c12)CC/C3=C\c1ccco1 (centres undefined)	-3.62% (inactive)
O=[N+]([O-])c1cc(S(=O)(=O)Nc2ccccc2)ccc1N1CCN(c2ccc(O)cc2)CC1	3.41% (inactive)
O=[N+]([O-])c1cc(S(=O)(=O)C(F)(F)F)ccc1N1CCN(c2ccccc2)CC1	26.1% (inactive)
CC(C)c1nc2sc3c(NCc4ccccc4)ncnc3c2c2c1COC(C)(C)C2	-2.03% (inactive)
COc1ccc(C)cc1N/C(N)=N/c1nc(C)cc(C)n1	-4.57% (inactive)
Cc1ccc(N/C(N)=N/c2nc3c(c(=O)[nH]2)CCCC3)c(C)c1	6.84% (inactive)
S=C1NC2(CCCCC2)Cc2ccccc21	4.66% (inactive)
Cc1sc2nc(-c3cccnc3)[nH]c(=O)c2c1-c1ccccc1	-0.42% (inactive)
CC(C)(C)C(=O)/C=c1\[nH]c(=O)/c(=C\c2ccc(C#N)cc2)s1	75.3% (inactive)
CCc1ccc(/C=C(\C)C(=O)c2c(C)cc(C)[nH]c2=O)cc1	5.72% (inactive)
COc1cc(/C=c2\s/c(=C\C(=O)C(C)(C)C)[nH]c2=O)cc(OC)c1OC	66.3% (inactive)
COc1ccc(/C=C2\SC(c3ccc(C)cc3)=NC2=O)cc1OC	-10.8% (inactive)
COc1ccc(C=C2C(=O)c3ccccc3C2=O)cc1O	1.77% (inactive)
Cc1ccccc1/C=C1\CCCc2ccccc2C1=O	5.73% (inactive)
CC(C)(C)C(=O)/C=c1\[nH]c(=O)/c(=C\c2ccccc2F)s1	79.9% (inactive)
COc1cccc(/C=c2\s/c(=C/C(=O)c3ccc(C)cc3)[nH]c2=O)c1OC	17.8% (inactive)
